Results from the supplement of paper PMC8877412.
± gives the uncertainty stated by the source.

The compounds below were run on NCC-PMP1-C1 (assay: cell viability relative to DMSO control; higher = less growth inhibition). Conditions: 10 µM; 72 h.
Method: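 NCC-PMP1-C1 pseudomyxoma peritonei cells were seeded in 384-well plates coated with Matrigel and MEF (1e4 cells). Viability was read after 72 h by CCK-8 and expressed as % of the DMSO control, mean ± SD of duplicates.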
Compound `CCCCNC(=O)NS(=O)(=O)c1ccc(C)cc1` [Tolbutamide] has a cell viability of 96.4 ± 6.1%.
Work on `Cc1ccc(NC(=O)c2ccc(CN3CCN(C)CC3)cc2)cc1Nc1nccc(-c2cccnc2)n1` [Imatinib (STI571)] yielded a cell viability of 92.3 ± 6.7%.
`CCCCNc1ncc(-c2ccc(CN3CCOCC3)cn2)c(NC2CCC(O)CC2)n1` (stereo unspecified) showed a cell viability of 43.4 ± 2%.
Compound `CCCCCCNC(=O)n1cc(F)c(=O)[nH]c1=O` [Carmofur] has a cell viability of 96.6 ± 12%.
`Cc1ccc(-c2cc(C(F)(F)F)nn2-c2ccc(S(N)(=O)=O)cc2)cc1` [Celecoxib] showed a cell viability of 99.99 ± 0.53%.
For `C[C@@H](CN1CC(=O)NC(=O)C1)N1CC(=O)NC(=O)C1` [Dexrazoxane], the cell viability was 94.8 ± 15%.
